Consider nine molecules from PubChem BioAssay (EPA / NIEHS).

As usually defined, the AC50 is the concentration giving half of the maximal activity seen.

Where “and” joins values, the source holds several entries; their conditions need not be identical. Equal values may be shown once. Inconclusive results are not listed. Calls of active or inactive are those of the source. How the source made its calls, unless noted: active means hit-call score of the fitted dose curve at least 0.9, where 1 is the maximum; inactive means score below 0.9.

Read-out in assay [1]: CD69, CD69 (gene 969)
Kind of assay: BSK_SAg_CD69: BioMAP Diversity Plus: SAg Assay for CD69 Biomarker Activity (AID 2283089).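 On AC50: cell surface CD69 protein quantified by ELISA with fluorescence detection.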 The note with it: primary human HUVEC with PBMC; actives raise or lower the signal. The method in brief:
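ELISA, fluorescence read-out: CD69 on human umbilical vein endothelial cell + PBMC co-culture, 24 h post-dosing. Gain or loss of signal fitted bidirectionally against DMSO baseline.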

Read-out in assay [2]: Monocyte Chemoattractant Protein-1 (MCP1), CCL2 (gene 6347)
Put plainly: BSK_SAg_MCP1: BioMAP Diversity Plus: SAg Assay for Monocyte Chemoattractant Protein-1 (MCP1) Biomarker Activity (AID 2283090). The note with it: primary human HUVEC with PBMC; actives raise or lower the signal. The method in brief: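 MCP-1 levels in the endothelial–PBMC SAg co-culture were quantified by ELISA at 24 h post-dosing; both increases and decreases versus DMSO scored. Cytotoxicity monitored by SRB total protein in parallel cultures.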

Read-out in assay [3]: E-selectin (Homo sapiens) (UniProt P16581)
Put plainly: BSK_SAg_Eselectin: BioMAP Diversity Plus: SAg Assay for Eselectin Biomarker Activity (AID 2283091). Particulars: primary human HUVEC with PBMC; actives raise or lower the signal. The method in brief:
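Co-culture: HUVEC + PBMC. Dose compound; 24 h. ELISA for E-selectin. Bidirectional fit vs DMSO.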

Read-out in assay [4]: Monokine induced gamma interferon (MIG), CXCL9 (gene 4283)
Kind of assay: BSK_SAg_MIG: BioMAP Diversity Plus: SAg Assay for Monokine induced gamma interferon (MIG) Biomarker Activity (AID 2283092). Particulars: primary human HUVEC with PBMC; actives raise or lower the signal. The procedure, abridged:
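ELISA readout of MIG/CXCL9; primary human umbilical vein endothelial cells co-cultured with peripheral blood mononuclear cells; 24 h post-dose; gain/loss fit vs DMSO baseline.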

Assay [5] can be described thus: BSK_SAg_PBMCCytotoxicity: PBMC Cytotoxicity Assessment in the BioMAP Diversity Plus: SAg Assay (AID 2283093).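 Further: PBMC viability measured as Alamar Blue reduction fluorescence at 546/580 nm; fitted both ways against DMSO so a hit may be loss or gain of signal.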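 On AC50: PBMC superantigen activated with SEB plus TSST-1 one hour after compound addition.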 Particulars: primary human HUVEC with PBMC. The method in brief:
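Compound added to 75,000 PBMC/well for 1 h; SEB and TSST-1 then added at 20 ng/mL final each; 90 h incubation; Alamar Blue 6 h; read 546/580 nm ex/em. Activity fitted bidirectionally relative to DMSO baseline.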

Read-out in assay [6]: Interleukin-8 (IL8), CXCL8 (gene 3576)
Kind of assay: BSK_SAg_IL8: BioMAP Diversity Plus: SAg Assay for Interleukin-8 (IL8) Biomarker Activity (AID 2283094). Particulars: primary human HUVEC with PBMC; actives raise or lower the signal. The method in brief:
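Human umbilical vein endothelial cells co-cultured with peripheral blood mononuclear cells; IL-8 measured by ELISA 24 h after chemical dosing. Bidirectional concentration-response fitting used DMSO as negative control and activity baseline.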

The nature of assay [7]: BSK_SAg_SRB: Viability Assessment in the BioMAP Diversity Plus: SAg Assay (AID 2283096).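 Further: cells read one day after compound addition; hits may be either gain or loss of signal compared with DMSO.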 Particulars: primary human HUVEC with PBMC. The procedure, abridged:
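Total protein by sulforhodamine B staining, 24 h after dosing, in HUVEC–PBMC co-culture; DMSO-referenced bidirectional fitting.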

Assay [8] is described as follows: BSK_SAg_Proliferation: Cell Proliferation Assessment in the BioMAP Diversity Plus: SAg Assay (AID 2283095).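 Further: relative cell number as total protein by SRB absorbance in sub-confluent culture.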 The note with it: primary human HUVEC with PBMC. The procedure, abridged: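 Human umbilical vein endothelial cells co-cultured with peripheral blood mononuclear cells; total protein measured by sulforhodamine B staining (0.1% SRB after 10% TCA fixation), absorbance at 560 nm, at 96 h. Bidirectional fit against DMSO baseline.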

Assay [9] concerns the target human CYP1A1, CYP1A1 (gene 1543) (UniProt P04798). Put plainly: NVS_ADME_hCYP1A1: NovaScreen (NVS) CYP450-related Enzyme Activity (ADME) Assay for human CYP1A1 (AID 2283100; active means hit-call score of the fitted dose curve at least 0.9, where 1 is the maximum). The procedure, abridged:
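Recombinant hCYP1A1 + fluorogenic substrate, cell-free; 1 h; fluorescence read. Single-point 10 uM (duplicate) → concentration series, max 20 uM. Acetonitrile negative control.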

Assay [10] deals with human CYP2B6, CYP2B6 (gene 1555) (UniProt P20813). Kind of assay: NVS_ADME_hCYP2B6: NovaScreen (NVS) CYP450-related Enzyme Activity (ADME) Assay for human CYP2B6 (AID 2283101; active means hit-call score of the fitted dose curve at least 0.9, where 1 is the maximum). The procedure, abridged:
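Fluorescence-based enzyme activity of recombinant human CYP2B6, measured 1 h post-dose against acetonitrile vehicle baseline. Screened at a single concentration of 10 uM in duplicate before concentration-response follow-up.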

Assay [11] addresses Cytochrome P450 3A4 (Homo sapiens) (UniProt P08684). Put plainly: NVS_ADME_hCYP3A4: NovaScreen (NVS) CYP450-related Enzyme Activity (ADME) Assay for human CYP3A4 (AID 2283110; active means hit-call score of the fitted dose curve at least 0.9, where 1 is the maximum). The procedure, abridged: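 Compounds were first screened in duplicate at 10 uM against recombinant CYP3A4 produced in insect cells, then actives were run in concentration series. Enzyme activity was measured by fluorescence after 0.33 hour, with acetonitrile as baseline.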

The target of assay [12] is Cytochrome P450 2C19 (Homo sapiens) (UniProt P33261). Put plainly: NVS_ADME_hCYP2C19: NovaScreen (NVS) CYP450-related Enzyme Activity (ADME) Assay for human CYP2C19 (AID 2283113; active means hit-call score of the fitted dose curve at least 0.9, where 1 is the maximum;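 further: potency for inhibition seen as loss of fluorescent signal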). The procedure, abridged: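 Fluorescence intensity was measured 1 hour after chemicals were added to insect-cell-derived recombinant CYP2C19 with fluorogenic substrate. Decreased signal versus acetonitrile control was taken as reduced enzyme activity; initial testing used 10 uM in duplicate.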

Assay [13] has as its target human CYP19A1, CYP19A1 (gene 1588) (UniProt P11511). Kind of assay: NVS_ADME_hCYP19A1: NovaScreen (NVS) CYP450-related Enzyme Activity (ADME) Assay for human CYP19A1 (AID 2283098; active means hit-call score of the fitted dose curve at least 0.9, where 1 is the maximum). The procedure, abridged: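 Biochem, cell-free; recombinant enzyme + specific substrate; fluorescence intensity at 0.5 h post-dose; 10 uM duplicate primary, conc. series for actives; acetonitrile = negative control/baseline; positive and negative controls on every plate.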

Assay [14] addresses human CYP2C9, CYP2C9 (gene 1559) (UniProt P11712). Kind of assay: NVS_ADME_hCYP2C9: NovaScreen (NVS) CYP450-related Enzyme Activity (ADME) Assay for human CYP2C9 (AID 2283108; active means hit-call score of the fitted dose curve at least 0.9, where 1 is the maximum). The procedure, abridged: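 Fluorescence readout of CYP2C9 activity (SF9-expressed human enzyme) at 0.75 h. The primary screen used 10 uM in duplicate, with concentration-response follow-up for actives; acetonitrile was the negative control.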

E-selectin (Homo sapiens), sequence (P16581 whole entry, looked up): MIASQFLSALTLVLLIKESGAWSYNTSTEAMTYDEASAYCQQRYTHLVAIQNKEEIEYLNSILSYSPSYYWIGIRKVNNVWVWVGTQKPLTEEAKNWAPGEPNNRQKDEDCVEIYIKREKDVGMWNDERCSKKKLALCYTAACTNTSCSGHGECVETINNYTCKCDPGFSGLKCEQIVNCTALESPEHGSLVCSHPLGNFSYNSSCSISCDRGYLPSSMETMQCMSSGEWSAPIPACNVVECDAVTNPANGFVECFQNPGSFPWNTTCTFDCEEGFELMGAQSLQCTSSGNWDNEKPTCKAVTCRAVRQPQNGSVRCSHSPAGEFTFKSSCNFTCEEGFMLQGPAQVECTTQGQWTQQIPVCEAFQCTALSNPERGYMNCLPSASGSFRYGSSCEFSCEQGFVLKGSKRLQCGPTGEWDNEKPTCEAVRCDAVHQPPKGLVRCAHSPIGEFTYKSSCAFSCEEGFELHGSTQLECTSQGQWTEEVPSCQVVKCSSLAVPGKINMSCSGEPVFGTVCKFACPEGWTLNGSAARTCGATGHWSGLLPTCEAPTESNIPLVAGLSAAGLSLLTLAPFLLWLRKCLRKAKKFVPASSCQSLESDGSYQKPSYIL
Cytochrome P450 3A4 (Homo sapiens), sequence (P08684 whole entry, looked up): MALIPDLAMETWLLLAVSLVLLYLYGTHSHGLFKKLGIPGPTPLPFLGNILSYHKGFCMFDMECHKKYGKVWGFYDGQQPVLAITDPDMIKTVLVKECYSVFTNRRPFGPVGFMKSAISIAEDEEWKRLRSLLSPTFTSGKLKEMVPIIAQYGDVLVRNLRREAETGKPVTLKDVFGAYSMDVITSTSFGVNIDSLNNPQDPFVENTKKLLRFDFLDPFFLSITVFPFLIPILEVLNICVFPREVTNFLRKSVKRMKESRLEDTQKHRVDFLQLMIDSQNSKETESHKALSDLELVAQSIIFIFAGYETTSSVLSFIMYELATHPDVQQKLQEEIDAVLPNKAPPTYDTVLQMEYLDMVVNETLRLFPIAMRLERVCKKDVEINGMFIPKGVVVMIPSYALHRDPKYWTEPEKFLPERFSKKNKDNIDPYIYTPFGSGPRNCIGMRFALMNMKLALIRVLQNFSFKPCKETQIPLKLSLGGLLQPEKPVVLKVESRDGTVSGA
human CYP2B6, CYP2B6 (gene 1555), sequence (P20813 whole entry, looked up): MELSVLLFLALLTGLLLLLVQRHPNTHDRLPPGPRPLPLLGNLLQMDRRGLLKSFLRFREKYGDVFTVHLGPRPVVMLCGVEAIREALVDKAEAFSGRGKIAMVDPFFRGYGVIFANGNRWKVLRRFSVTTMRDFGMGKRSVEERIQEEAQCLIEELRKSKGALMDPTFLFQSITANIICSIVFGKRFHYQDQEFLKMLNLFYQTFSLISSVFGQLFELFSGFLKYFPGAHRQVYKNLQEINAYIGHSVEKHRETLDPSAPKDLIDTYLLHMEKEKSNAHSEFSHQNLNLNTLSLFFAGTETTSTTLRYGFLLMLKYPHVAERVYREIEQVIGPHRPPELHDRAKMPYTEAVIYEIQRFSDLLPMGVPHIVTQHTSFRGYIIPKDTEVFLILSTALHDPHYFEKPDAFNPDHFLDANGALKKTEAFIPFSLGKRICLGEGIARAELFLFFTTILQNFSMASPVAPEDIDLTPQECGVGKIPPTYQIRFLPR
human CYP19A1, CYP19A1 (gene 1588), sequence (P11511 whole entry, looked up): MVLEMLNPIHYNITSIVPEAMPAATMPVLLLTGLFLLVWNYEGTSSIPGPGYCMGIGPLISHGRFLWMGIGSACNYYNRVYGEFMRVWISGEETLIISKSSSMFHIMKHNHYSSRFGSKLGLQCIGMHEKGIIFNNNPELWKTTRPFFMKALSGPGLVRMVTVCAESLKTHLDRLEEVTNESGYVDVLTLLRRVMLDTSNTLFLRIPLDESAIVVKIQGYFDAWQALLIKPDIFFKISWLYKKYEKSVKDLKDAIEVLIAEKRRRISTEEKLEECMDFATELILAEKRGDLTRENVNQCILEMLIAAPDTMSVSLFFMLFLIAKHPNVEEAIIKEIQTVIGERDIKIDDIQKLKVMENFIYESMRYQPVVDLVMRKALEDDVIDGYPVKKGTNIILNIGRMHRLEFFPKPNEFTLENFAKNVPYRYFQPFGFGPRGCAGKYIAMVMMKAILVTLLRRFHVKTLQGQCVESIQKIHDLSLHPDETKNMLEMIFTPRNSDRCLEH
human CYP1A1, CYP1A1 (gene 1543), sequence (P04798 whole entry, looked up): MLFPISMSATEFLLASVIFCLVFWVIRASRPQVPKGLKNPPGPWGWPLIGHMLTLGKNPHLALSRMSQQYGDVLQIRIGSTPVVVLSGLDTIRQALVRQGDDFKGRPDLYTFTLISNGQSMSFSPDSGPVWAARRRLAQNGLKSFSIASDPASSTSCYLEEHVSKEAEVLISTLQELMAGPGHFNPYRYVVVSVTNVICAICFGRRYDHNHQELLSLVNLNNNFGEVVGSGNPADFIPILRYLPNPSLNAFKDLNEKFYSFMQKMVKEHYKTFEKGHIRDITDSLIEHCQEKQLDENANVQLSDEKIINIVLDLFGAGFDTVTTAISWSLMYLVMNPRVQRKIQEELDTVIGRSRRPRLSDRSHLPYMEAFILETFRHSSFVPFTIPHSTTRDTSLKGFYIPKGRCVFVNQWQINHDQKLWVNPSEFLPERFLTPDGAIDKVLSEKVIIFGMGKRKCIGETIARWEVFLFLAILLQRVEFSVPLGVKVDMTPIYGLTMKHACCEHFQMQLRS
human CYP2C9, CYP2C9 (gene 1559), sequence (P11712 whole entry, looked up): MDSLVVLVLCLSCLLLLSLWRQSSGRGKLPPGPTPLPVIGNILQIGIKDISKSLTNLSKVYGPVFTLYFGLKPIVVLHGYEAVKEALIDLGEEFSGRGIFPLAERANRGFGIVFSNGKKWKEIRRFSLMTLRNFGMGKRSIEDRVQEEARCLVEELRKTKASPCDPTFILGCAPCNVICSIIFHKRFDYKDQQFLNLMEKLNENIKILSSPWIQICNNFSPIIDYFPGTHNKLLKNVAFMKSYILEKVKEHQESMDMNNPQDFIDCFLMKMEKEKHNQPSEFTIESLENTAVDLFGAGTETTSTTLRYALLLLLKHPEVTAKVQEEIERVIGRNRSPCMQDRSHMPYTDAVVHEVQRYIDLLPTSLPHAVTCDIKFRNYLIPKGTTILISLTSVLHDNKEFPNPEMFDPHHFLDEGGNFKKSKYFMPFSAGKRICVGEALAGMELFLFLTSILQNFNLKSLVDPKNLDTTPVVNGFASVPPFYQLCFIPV

Regarding `CCOc1cc(Oc2ccc(C(F)(F)F)cc2Cl)ccc1[N+](=O)[O-]`, the outcome in assay [1], in assay [2], in assay [4] and in assay [5] was inactive. For the same molecule, the AC50 in assay [3] is 9.5 µM (active); in [6], 12.5 µM (active); in [7], 13.3 µM (active).

`C=CC1(C)OC(=O)N(c2cc(Cl)cc(Cl)c2)C1=O` (centres undefined): the outcome in assay [1], in assay [2], in [3], in assay [4], in assay [5] and in assay [6] was inactive. The result in assay [8], in assay [7], in assay [9] and in [11] was inactive. Also, the AC50 in assay [10] is 6.73 µM (active) and 5.83 µM (active); in assay [12], 5.01 µM (active) and 10 µM (active) and 1.87 µM (active).

With `CCCCNC(=O)n1c(NC(=O)OC)nc2ccccc21`, the outcome in assay [1], in assay [2], in assay [3], in assay [4], in [5] and in assay [6] was inactive. In addition, in assay [7], the AC50 is 12.3 µM (active).

For the molecule `O=C(O)COc1nc(Cl)c(Cl)cc1Cl`, the outcome in assay [1], in assay [2], in assay [3], in assay [4], in [5] and in [6] was inactive. Also, the result in assay [7] was inactive.

For `C#CCOS(=O)OC1CCCCC1Oc1ccc(C(C)(C)C)cc1` (centres undefined), the AC50 in [1] is 5.11 µM (active); in assay [2], 7.84 µM (active); in assay [3], 4.02 µM (active); in assay [4] it was 16.7 µM (active); in [5], 14.6 µM (active); in [6], 1.92 µM (active). In addition, the values for the AC50 in assay [8], in assay [7] and in assay [12] were 1.16 µM (active), 10.8 µM (active) and 14.3 µM (active), respectively. Further, the molecule was classed as inactive in [13], in assay [14] and in [11].

Turning to `Cc1c(F)c(F)c(COC(=O)C2C(/C=C(\Cl)C(F)(F)F)C2(C)C)c(F)c1F` (centres undefined), the AC50 is 5.53 µM (active) in assay [1], 12.5 µM (active) in assay [3] and 25.9 µM (active) in assay [7]. The result in assay [2], in assay [4], in assay [5] and in assay [6] was inactive.

As to `CC(C)(C)c1ccc(CSc2cnn(C(C)(C)C)c(=O)c2Cl)cc1`, the AC50 in assay [1] was 1.43 µM (active); in assay [2] it was 1.11 µM (active); in [3] it was 0.148 µM (active); in assay [5], 0.0975 µM (active); in assay [6], 0.453 µM (active); in assay [8] it was 6.61 µM (active). Besides, the AC50 in assay [7] was 13.6 µM (active). In addition, in [4], the outcome was inactive.

Consider `CC(Oc1ccc(Cl)cc1Cl)C(=O)O` (centres undefined), for which the result in assay [1], in [2], in [3], in assay [4], in assay [5] and in assay [6] was inactive. Further, the outcome in [7] was inactive.

In the case of `COC(=O)C=C(C)OP(=O)(OC)OC`, the outcome in assay [1], in [2], in assay [3], in assay [4], in assay [5] and in [6] was inactive. Also, the outcome in assay [7] was inactive.
